Here are results for eight sequences from PMC4081100, “A DNA-binding-site landscape and regulatory network analysis for NAC transcription factors in Arabidopsis thaliana”.

What all share (test): universal protein binding microarray (PBM); transcription factors of Arabidopsis thaliana; high values mean tight binding
The target of one assay is T1, GST-ANAC092(1-176) (Arabidopsis thaliana, UniProt Q9FKA0 1-176).
T1 sequence: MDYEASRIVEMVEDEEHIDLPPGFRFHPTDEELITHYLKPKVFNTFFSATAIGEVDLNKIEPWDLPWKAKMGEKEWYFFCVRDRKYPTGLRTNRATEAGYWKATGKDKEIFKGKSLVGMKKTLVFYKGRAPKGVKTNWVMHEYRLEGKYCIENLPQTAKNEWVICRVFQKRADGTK
Conditions: protein: recombinant; tags: GST; chain copies: 2; dsDNA, one strand shown. The method in brief: (§1)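 GST-tagged proteins (NAC-domain, full-length or DNA-binding-domain) were induced in cells, with zinc acetate supplied for zinc-finger proteins, then purified on glutathione–Sepharose 4B. Each was tested in duplicate at 200 to 500 nM final on custom all-10-mer Agilent 4 × 180K arrays rendered double-stranded by primer extension. The binding value is the normalised enrichment score (E-score) across gapped and ungapped 8-mers.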

The next assay has as its target GST-NTL6(1-168) (Arabidopsis thaliana, UniProt Q9SCK6 1-168). The following applies: protein: recombinant; tags: GST; chain copies: 2; dsDNA, one strand shown. The method in brief: as §1
Another assay concerns the target T2, GST-ANAC019 NAC domain (Arabidopsis thaliana, UniProt Q9C932 14-162).
T2 sequence: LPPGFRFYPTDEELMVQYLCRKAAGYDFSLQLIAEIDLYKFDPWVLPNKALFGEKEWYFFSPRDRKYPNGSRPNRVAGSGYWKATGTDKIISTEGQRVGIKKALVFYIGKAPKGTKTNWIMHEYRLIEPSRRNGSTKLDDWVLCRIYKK
The following applies: protein: recombinant; tags: GST; chain copies: 2; dsDNA, one strand shown. The method in brief:
as §1

The next assay concerns the target T3, GST-ATAF1 NAC domain (Arabidopsis thaliana, UniProt Q39013 7-158).
T3 sequence: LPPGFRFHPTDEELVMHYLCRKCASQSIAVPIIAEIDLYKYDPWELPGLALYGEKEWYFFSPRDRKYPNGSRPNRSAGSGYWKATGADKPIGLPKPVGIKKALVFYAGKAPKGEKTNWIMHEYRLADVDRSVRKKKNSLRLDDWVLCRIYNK
Conditions: protein: recombinant; tags: GST; chain copies: 2; dsDNA, one strand shown. The method in brief: as §1

In assay [1] the target is T4, GST-ANAC092(1-285) full length (Arabidopsis thaliana, UniProt Q9FKA0 1-285).
T4 sequence: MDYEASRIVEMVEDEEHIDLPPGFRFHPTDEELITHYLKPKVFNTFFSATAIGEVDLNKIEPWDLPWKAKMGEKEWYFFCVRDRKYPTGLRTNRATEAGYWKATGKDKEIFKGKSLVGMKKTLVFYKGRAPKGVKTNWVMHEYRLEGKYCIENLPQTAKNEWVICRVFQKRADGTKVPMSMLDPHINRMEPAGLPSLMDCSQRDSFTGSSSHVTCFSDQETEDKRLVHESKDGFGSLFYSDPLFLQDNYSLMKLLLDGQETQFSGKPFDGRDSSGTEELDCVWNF
Conditions: protein: recombinant; tags: GST; chain copies: 2; dsDNA, one strand shown. In a few lines:
as §1

A further assay addresses T5, GST-NAP(1-166) (Arabidopsis thaliana, UniProt O49255 1-166).
T5 sequence: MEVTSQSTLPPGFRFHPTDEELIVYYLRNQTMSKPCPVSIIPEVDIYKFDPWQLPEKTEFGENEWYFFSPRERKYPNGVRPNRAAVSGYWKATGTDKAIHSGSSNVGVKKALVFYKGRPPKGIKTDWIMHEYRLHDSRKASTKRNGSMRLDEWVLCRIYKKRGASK
Conditions: protein: recombinant; tags: GST; chain copies: 2; dsDNA, one strand shown. The method in brief: as §1

The next assay has as its target T6, GST-NTL8 NAC domain (Arabidopsis thaliana, UniProt Q9XIN7 14-156).
T6 sequence: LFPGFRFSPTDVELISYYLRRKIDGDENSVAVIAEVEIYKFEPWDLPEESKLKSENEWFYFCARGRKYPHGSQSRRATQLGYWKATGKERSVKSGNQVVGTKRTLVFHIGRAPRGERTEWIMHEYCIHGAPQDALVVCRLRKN
Conditions: protein: recombinant; tags: GST; chain copies: 2; dsDNA, one strand shown. The method in brief:
as §1

Another assay addresses T7, GST-SND1(1-203) (Arabidopsis thaliana, UniProt Q9LPI7 1-203).
T7 sequence: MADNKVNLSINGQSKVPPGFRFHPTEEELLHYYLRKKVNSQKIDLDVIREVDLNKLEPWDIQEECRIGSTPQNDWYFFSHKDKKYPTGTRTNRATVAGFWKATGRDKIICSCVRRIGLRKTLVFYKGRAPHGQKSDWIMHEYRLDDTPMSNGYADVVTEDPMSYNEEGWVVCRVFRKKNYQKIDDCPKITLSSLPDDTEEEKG
Conditions: protein: recombinant; tags: GST; chain copies: 2; dsDNA, one strand shown. In a few lines: as §1

For a further assay, the target named is T8, GST-VND3 NAC domain (Arabidopsis thaliana, UniProt Q9FH59 12-162).
T8 sequence: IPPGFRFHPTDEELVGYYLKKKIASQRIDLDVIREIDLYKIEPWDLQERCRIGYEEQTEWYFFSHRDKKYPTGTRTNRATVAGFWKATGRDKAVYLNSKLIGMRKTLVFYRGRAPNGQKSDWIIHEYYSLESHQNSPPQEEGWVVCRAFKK
The following applies: protein: recombinant; tags: GST; chain copies: 2; dsDNA, one strand shown. In a few lines:
as §1

The target in a further assay is GST-WRKY1(266-371) (Arabidopsis thaliana, UniProt Q9SI37 266-371). The following applies: protein: recombinant; tags: GST; dsDNA, one strand shown. In a few lines:
as §1

The target of the next assay is T9, GST-ANAC055(1-171) (Arabidopsis thaliana, UniProt Q9LDY8 1-171).
T9 sequence: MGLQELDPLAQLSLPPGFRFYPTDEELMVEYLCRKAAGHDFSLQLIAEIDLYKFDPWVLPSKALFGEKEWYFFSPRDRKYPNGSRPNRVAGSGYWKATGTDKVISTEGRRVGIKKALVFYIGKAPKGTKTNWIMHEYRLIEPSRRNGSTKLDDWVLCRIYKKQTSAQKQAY
The following applies: protein: recombinant; tags: GST; chain copies: 2; dsDNA, one strand shown. The method in brief:
as §1

Another assay addresses T10, GST-NST2(1-184) (Arabidopsis thaliana, UniProt Q9M274 1-184).
T10 sequence: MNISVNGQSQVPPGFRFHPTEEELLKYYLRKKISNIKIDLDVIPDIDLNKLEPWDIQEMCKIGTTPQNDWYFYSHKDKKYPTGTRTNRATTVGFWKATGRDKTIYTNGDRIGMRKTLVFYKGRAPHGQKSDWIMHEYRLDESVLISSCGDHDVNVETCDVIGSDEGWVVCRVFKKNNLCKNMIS
Conditions: protein: recombinant; tags: GST; chain copies: 2; dsDNA, one strand shown. In a few lines: as §1

In another assay the target is T11, GST-VND7 NAC domain (Arabidopsis thaliana, UniProt Q9C8W9 9-158).
T11 sequence: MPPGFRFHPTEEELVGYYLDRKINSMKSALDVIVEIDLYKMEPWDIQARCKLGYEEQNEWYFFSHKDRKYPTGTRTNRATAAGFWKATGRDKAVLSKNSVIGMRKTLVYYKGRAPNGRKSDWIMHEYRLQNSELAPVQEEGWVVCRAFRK
The following applies: protein: recombinant; tags: GST; chain copies: 2; dsDNA, one strand shown. In a few lines:
as §1

GST-NTL6(1-168), sequence (Q9SCK6 1-168): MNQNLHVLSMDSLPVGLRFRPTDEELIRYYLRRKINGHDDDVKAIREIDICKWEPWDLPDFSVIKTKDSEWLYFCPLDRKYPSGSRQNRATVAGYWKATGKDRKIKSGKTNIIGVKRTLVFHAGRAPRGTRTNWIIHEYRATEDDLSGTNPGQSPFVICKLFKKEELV
GST-WRKY1(266-371), sequence (Q9SI37 266-371): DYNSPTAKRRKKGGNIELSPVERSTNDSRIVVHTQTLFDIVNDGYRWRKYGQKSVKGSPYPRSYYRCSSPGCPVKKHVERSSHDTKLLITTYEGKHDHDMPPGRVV

In the case of AGGGAAAC, the binding signal turned out to be 0.0845 E-score in the assay with GST-ANAC092(1-176); 0.115 E-score with GST-NTL6(1-168); 0.0754 E-score with GST-ANAC019 NAC domain; 0.0887 E-score with GST-ATAF1 NAC domain; 0.071 E-score in assay [1]; 0.14 E-score with GST-NAP(1-166). Further, the binding signal with GST-NTL8 NAC domain came to 0.482 E-score; in the assay with GST-SND1(1-203), 0.0839 E-score; in the assay with GST-VND3 NAC domain, 0.0608 E-score.
TCCGTCAA: the binding signal amounted to 0.0961 E-score with GST-ANAC019 NAC domain, 0.063 E-score with GST-SND1(1-203), 0.105 E-score with GST-VND3 NAC domain and 0.412 E-score with GST-WRKY1(266-371).
With GCTAAGTA, the binding signal with GST-NTL6(1-168) is 0.429 E-score; with GST-NAP(1-166), 0.0551 E-score; with GST-SND1(1-203), 0.121 E-score; in the assay with GST-VND3 NAC domain it was 0.0851 E-score.
In the case of CACTCAAC, the binding signal in the assay with GST-ANAC092(1-176) was determined as 0.4 E-score; with GST-NTL6(1-168), 0.0871 E-score; with GST-ANAC019 NAC domain, 0.151 E-score; with GST-ANAC055(1-171), 0.139 E-score; with GST-ATAF1 NAC domain it was 0.0909 E-score; in assay [1], 0.424 E-score. Also, the binding signal with GST-NST2(1-184) turned out to be 0.237 E-score; with GST-SND1(1-203) it was 0.243 E-score; in the assay with GST-VND3 NAC domain, 0.089 E-score.
As to ACTTTCCT, the binding signal with GST-NTL6(1-168) stood at 0.292 E-score; with GST-ANAC055(1-171) it was 0.171 E-score; with GST-ATAF1 NAC domain, 0.0923 E-score; in [1], 0.0813 E-score; with GST-NST2(1-184) it was 0.144 E-score; with GST-NTL8 NAC domain, 0.4 E-score. Further, the results for the binding signal with GST-SND1(1-203), with GST-VND7 NAC domain and with GST-WRKY1(266-371) were 0.145 E-score, 0.121 E-score and 0.171 E-score, respectively.
On to ACACTCCA, for which the binding signal with GST-ANAC092(1-176) stood at 0.398 E-score; with GST-ANAC019 NAC domain, 0.0899 E-score; with GST-ANAC055(1-171), 0.15 E-score; with GST-ATAF1 NAC domain, 0.17 E-score; in [1], 0.429 E-score; with GST-NST2(1-184) it was 0.226 E-score. The binding signal came to 0.278 E-score with GST-SND1(1-203) and 0.0605 E-score with GST-VND3 NAC domain.
Take CAAGTCAG: the binding signal in [1] was 0.11 E-score; with GST-SND1(1-203), 0.0706 E-score; with GST-VND3 NAC domain it was 0.0527 E-score; with GST-WRKY1(266-371) it was 0.417 E-score.
In the case of AGCGTCAA, the binding signal turned out to be 0.0554 E-score with GST-ANAC092(1-176); 0.0689 E-score with GST-ATAF1 NAC domain; 0.158 E-score in assay [1]; 0.0978 E-score in the assay with GST-NAP(1-166); 0.135 E-score with GST-NST2(1-184); 0.12 E-score with GST-NTL8 NAC domain. Further, the values for the binding signal in the assay with GST-SND1(1-203), with GST-VND7 NAC domain and in the assay with GST-WRKY1(266-371) were 0.246 E-score, 0.0921 E-score and 0.408 E-score, respectively.
